# Bioassay records (PubChem)
# This is a sample that favours compounds with a hit; in the whole collection about 2% have one here.
# MCL1 BIM primary: inhibitors of MCL1 binding to BIM-BH3, primary screen, biochemical, fluorescence polarization | Induced myeloid leukemia cell differentiation protein Mcl-1 (Homo sapiens), Q07820 | GST-MCL1 / FITC-Bim-BH3 fluorescence polarization | inhibition, % at 10.9 µM | hit rate 0.68% among 320,000 | AID 2057, 2009;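 active = inhibition above the mean inhibition of all tested compounds plus 3 SD, set per campaign, cut at about 40% in these data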;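 also: 0% = DMSO wells and 100% = unlabeled Bim-BH3 peptide control; higher means more loss of mP so more displacement of Bim peptide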
# Target sequence (Q07820 whole entry, looked up): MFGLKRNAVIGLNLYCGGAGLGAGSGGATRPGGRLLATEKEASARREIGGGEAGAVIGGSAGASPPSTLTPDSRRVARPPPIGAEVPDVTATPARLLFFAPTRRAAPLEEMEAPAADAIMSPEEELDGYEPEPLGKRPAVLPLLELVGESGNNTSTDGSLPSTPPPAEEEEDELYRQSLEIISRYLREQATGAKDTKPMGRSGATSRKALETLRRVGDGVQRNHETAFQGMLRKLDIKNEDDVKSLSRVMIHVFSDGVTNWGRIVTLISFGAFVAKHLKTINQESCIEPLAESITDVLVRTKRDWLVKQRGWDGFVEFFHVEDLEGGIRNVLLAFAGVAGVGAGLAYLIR
# Mcl1 Noxa PPI: Mcl-1/Noxa binding inhibitors, primary screen, biochemical, TR-FRET, 1536-well; inhibition, % at 21.7 µM; TR-FRET Mcl-1/Noxa peptide binding, 2 h; AID 1022, 2008; hit rate 1.5% among 220,000; Induced myeloid leukemia cell differentiation protein Mcl-1 (Homo sapiens), Q07820;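 active = compounds that cut the protein-peptide binding signal by more than 50% relative to plate controls in a single-dose test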;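 also: His-tagged Mcl-1 with rhodamine Noxa BH3 peptide and terbium anti-His antibody; 0% = Mcl-1 plus Noxa peptide wells and 100% = peptide-only wells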
# Mcl1-Bid inh: Mcl-1/Bid binding inhibitors, primary screen, biochemical, TR-FRET, 1536-well | TR-FRET Mcl-1/Bid-Dy647 peptide binding | inhibition, % at 21.7 µM | hit rate 0.97% among 220,000 | AID 1021, 2008;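 active = compounds that cut the binding signal by more than half at the single screening dose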;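 also: His-tagged Mcl-1 with europium anti-His antibody binding Bid BH3 peptide; 0% = Mcl-1 plus peptide wells and 100% = peptide-only wells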
# Bim-Mcl-1: inhibitors of Bim peptide binding to Mcl-1, primary screen, biochemical, bead-based flow cytometry, multiplex; AID 1009, 2008; inhibition, % at 10 µM; Induced myeloid leukemia cell differentiation protein Mcl-1 (Homo sapiens), Q07820; hit rate 0.1% among 190,000; Bim peptide-Mcl-1 binding; in the data active = inhibition above about 40%;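 also: 0% = no compound tracer wells and 100% = peptide blocker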
# Active calls of the source: *; . = no result given; + = active, no number.
SMILES,MCL1 BIM primary,Mcl1 Noxa PPI,Mcl1-Bid inh,Bim-Mcl-1
O=c1nc(Nc2ccccc2)sc2ccc([N+](=O)[O-])cc12,5,54*,2,-11
COc1cc2[nH]c(=S)nc(NCCc3ccc(C)cc3)c2cc1OC,.,20,-41,16
O=C(CSc1nnc(Nc2ccccc2F)s1)NCc1ccco1,.,30,-54,0
O=C(/C=C/c1cccnc1)c1ccc(O)cc1,19,85*,-49,.
COc1cc(C#N)c(NC(=O)CN2CCC(C(N)=O)CC2)cc1OC,3,-8,-23,-38
CCC(=O)NC(C)c1cc(Cl)c2cccnc2c1O (stereo unspecified),10,.,.,.
CC1Cc2ccccc2N1C(=O)CSc1nnc2c(n1)[nH]c1ccc(F)cc12 (stereo unspecified),0,23,-9,-26
COc1ccc(N=CC2=C(Nc3ccc(OC)cc3)c3c(C)nn(-c4ccccn4)c3CC2)cc1,+,.,.,.
CCOC(=O)c1sc(N/N=C/c2cc(Br)c(O)c(OC)c2)nc1C,30,.,.,.
N#Cc1ccccc1CCN1C(=O)c2ccccc2C1=O,-2,.,.,.
CN1[C@@H]2CCC[C@H]1CC(NC(=O)c1nn(C)c3ccccc13)C2 (stereo partly specified),5,.,.,.
CCC(C)(C)n1nnnc1C(c1ccc(O)c(OC)c1)N1CCN(c2nc3ccccc3s2)CC1 (stereo unspecified),8,68*,13,-2
Cc1ccccc1N(C)S(=O)(=O)c1ccc2[nH]cc(C(=O)NCC3CCCO3)c(=O)c2c1 (stereo unspecified),-6,42,66*,-1
Cn1c(-c2ccccc2)c(C(=O)CCl)c2ccccc21,.,70*,-23,0
CCCSc1cc(NCCOC(C)=O)c([N+](=O)[O-])c2nonc12,5,-1,-12,-3
CCc1ccc(OCC(=O)N(CC)CC)cc1,-3,11,-15,-1
Cc1ccc(-c2nnc(SCC(=O)N/N=C/c3ccc(C)s3)n2-c2ccc(C)cc2)cc1,-6,23,97*,-5
Nc1ccccc1Nc1ccccc1,1,52*,75*,0
O=C(COC(=O)C1CC2C=CC1C2)NCc1ccco1 (stereo unspecified),33,66*,-15,0
Cc1ccccc1N1CCN(C(=O)C2CCC(=O)N(C3CCCC3)C2)CC1 (stereo unspecified),0,.,.,.
CC(C)CNC(=O)COC(=O)c1c2c(nc3ccccc13)/C(=C/c1cccs1)CC2,-2,8,-63,-1
O=C(O)CCc1nc(-c2ccccc2)no1,-6,24,8,-1
Cc1ccc2c(c1)c1ccc3c(c1n2C)C(=O)C=CC3=O,.,108*,23,.
O=C(Nc1ccc2sccc2c1)c1ccc(Cl)s1,4,7,82*,-2
CCCC(=O)N1CC(=O)Nc2ccc(Br)cc2C1c1ccc(F)cc1 (stereo unspecified),7,.,.,.
SMILES,MCL1 BIM primary,Mcl1 Noxa PPI,Mcl1-Bid inh,Bim-Mcl-1
OC(Cn1cnnc1)c1ccccc1 (stereo unspecified),4,.,.,.
Cc1c(-c2ccccc2)[n+](=O)c(-c2ccc(Cl)cc2)c(C)n1[O-],-5,10,-28,0
CC1CCCCC1NC(=O)COC(=O)c1c2c(nc3ccccc13)/C(=C/c1ccco1)CC2 (stereo unspecified),-15,52*,-47,8
N#Cc1ccncc1Sc1ccc(Cl)cc1,-2,.,.,.
Cc1c(C(=O)OCC2CCCO2)[nH]c2c1C(=O)CC(c1ccco1)C2 (stereo unspecified),34,70*,9,0
O=C(NC(=S)Nc1ccc(S(=O)(=O)N2CCCCC2)cc1)c1cccs1,16,1,96*,0
CCc1ncc(CN2CCCC(C(=O)Nc3ccc(-c4cscn4)cc3)C2)cn1 (stereo unspecified),5,.,.,.
Cc1ccc(S(=O)(=O)Nc2cc3c4c(c2)CCN4C(=O)CC3)cc1,5,.,.,.
CCN1CC=C2C(C1)C(c1ccc(Cl)s1)C(C#N)=C(N)C2(C#N)C#N (stereo unspecified),114*,19,-25,8
O=[N+]([O-])c1ccc2c(c1)nnn2-c1ccccc1,6,.,.,.
O=C(CNC(=O)c1ccco1)N=Nc1c(O)[nH]c2ccc(Br)cc12,-5,.,.,.
CC(CN1CCN(C)CC1)OC(=O)c1cccc(F)c1 (stereo unspecified),3,.,.,.
Oc1ccc(N=Nc2cccc(C(F)(F)F)c2)cc1C=Nc1ccc(N2CCOCC2)cc1,9,69*,11,3
COC(=O)/C=C/c1ccc2c(c1)OCO2,-2,2,-12,1
O=C(N/N=C/c1cccc(O)c1)c1ccc(NC(=O)c2cccc([N+](=O)[O-])c2)cc1,-7,60*,-3,0
CN(C)C(=O)CS(=O)(=O)c1ccc(Cl)cc1,-4,44,66*,.
O=C(N/N=C/c1cc2cc3c(cc2nc1Cl)OCO3)c1ccncc1,-1,-2,-4,.
CCC(C)(C)NC(=O)C(c1ccc(OC)cc1)N(C(=O)CCC(=O)Nc1cc(C)on1)c1ccc2c(c1)OCO2 (stereo unspecified),9,.,.,.
CC(C)(C)c1cc(C(=O)N/N=C/c2ccc(-c3ccccc3[N+](=O)[O-])o2)n[nH]1,42*,.,.,.
Cc1nnc(N2C(=O)C(=O)/C(=C(/O)c3ccc4c(c3)OCCO4)C2c2ccc([N+](=O)[O-])cc2)s1 (stereo unspecified),3,.,.,.
Cc1ccc(NC(C)C(=O)N/N=C/c2c[nH]c3ccccc23)cc1 (stereo unspecified),10,54*,-9,-3
Cc1cccc(N(CC(=O)Nc2c(C)n(C)n(-c3ccccc3)c2=O)S(C)(=O)=O)c1,2,4,99*,-2
CCn1c(SCC(=O)NC(=O)NCc2ccco2)nc2sc(C)c(C)c2c1=O,26,55*,-6,-1
Cc1c(Cc2ccccc2)c(NCCN(C)C)n2c(nc3ccccc32)c1C#N,7,79*,-19,.
COc1ccc(/C=N/Nc2nc(-c3ccc(C)cc3)c(NC(C)=O)s2)cc1OC,-6,57*,-33,.
SMILES,MCL1 BIM primary,Mcl1 Noxa PPI,Mcl1-Bid inh,Bim-Mcl-1
C/C(=N\NC(=O)c1cc(-c2cccc([N+](=O)[O-])c2)n[nH]1)c1ccccc1O,18,58*,73*,0
COc1cccc(CN2CC(C(=O)NCc3cccc(N4CCCC4)c3)CCC2=O)c1 (stereo unspecified),12,.,.,.
CCOc1cc(C(C(=O)NCC2CCCO2)N(C(=O)Cn2nnc3ccccc32)c2ccccc2OC)ccc1O (stereo unspecified),4,.,.,.
O=C(Nc1ccc([N+](=O)[O-])cc1)N1CCN(C(=O)C2CCCO2)CC1 (stereo unspecified),-5,.,.,.
COC(=O)C1=C(C)NC=C([N+](=O)[O-])C1c1ccc(OC)cc1 (stereo unspecified),1,9,-39,-2
O=S(=O)(NCCCNS(=O)(=O)c1c(F)cccc1F)c1ccc2c(c1)OCCO2,6,.,.,.
CN(Cc1ccccc1)C(=O)COC(=O)c1cc(NS(=O)(=O)c2cccs2)ccc1O,2,14,-7,-2
O=C(Nc1nc2ccccc2s1)c1cc(-c2ccco2)nc2ccccc12,16,59*,63*,-3
Cc1ccc(-c2n[nH]c(=S)n2/N=C/C=C/c2ccccc2[N+](=O)[O-])cc1,-22,41,-123,0
